Reference: PubChem BioAssay (Tox21)
“And” between values parts separate entries of the source, which are not always exact repeats. Equal entries are not always repeated. Results filed as inconclusive are left out. Some structures have more than one record in an assay (separate samples or runs), and their calls can disagree. The source made the active and inactive calls. Unless noted, the call rests on the fitted dose curve; in most records, active means well fitted curve in the direction sought with a large enough effect in the repeat runs; inconclusive means weak or mixed curves; inactive means no such curve, though single readings can be large; an effect the other way counts as inactive or inconclusive.

Tests used:
[1] = qHTS RealTime-Glo MT Cell Viability Assay in HepG2 cells - 16 hour (AID 1224885); further: nearly all actives have a fitted effect of over 50% in size
Procedure, shortened: (§1)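 Cells + NanoLuc/prosubstrate dispensed (600 cells/well) → 5 h at 37 C/5% CO2 → compounds in DMSO transferred → 40 h incubation at 37 C, luminescence read at 0, 8, 16, 24, 32, 40 h.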

[2] = A CellTox Green Cytotoxicity Assay to monitor cytotoxicity in HEK293 cells - 16 hour (AID 1224888); further: nearly all actives have a fitted effect of over 35% in size
Procedure, shortened: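 HEK293 cells, 600/well, were preincubated 5 hours and then exposed to compounds at 37 C for up to 40 hours. A cell-impermeant cyanine dye staining dead-cell DNA was read by fluorescence at 0, 8, 16, 24, 32 and 40 h time points.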

[3] = qHTS RealTime-Glo MT Cell Viability Assay in HepG2 cells - 0 hour (AID 1224889); further: nearly all actives have a fitted effect of over 50% in size
Procedure, shortened: as §1

[4] = A CellTox Green Cytotoxicity Assay to monitor cytotoxicity in HepG2 cells - 8 hour (AID 1224890); further: nearly all actives have a fitted effect of over 45% in size
Procedure, shortened: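 HepG2 cells, 600/well, preincubated 5 h with CellTox Green dye, then exposed to Tox21 compounds in DMSO at 37 C for up to 40 h. Dead-cell DNA fluorescence read at the indicated time point.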

[5] = qHTS assay to identify small molecule antagonists of the estrogen receptor alpha (ER-alpha) signaling pathway using the BG1 cell line in the presence of 0.1 nM 17-beta-estradiol - cell viability counter screen (AID 1259241); further: nearly all actives have a fitted effect of over 40% in size
Procedure, shortened: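 Viability in VM7Luc4E2 cells after 22 hr compound exposure under 0.1 nM 17beta-estradiol stimulation, by CellTiter-Fluor.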

[6] = qHTS assay to identify small molecule antagonists of the androgen receptor (AR) signaling pathway using the MDA cell line in the presence of 0.5 nM R1881 - cell viability counter screen (AID 1259242); further: nearly all actives have a fitted effect of over 45% in size
Procedure, shortened: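 MDA-kb2 cells (MMTV-luciferase, AR/GR responsive) were treated with compounds plus 0.5 nM R1881 (final) for 16 hr at 37C, 0% CO2. Viability was then read in the same wells as live-cell protease fluorescence (CellTiter-Fluor, 30 min).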

[7] = molecular target: Estrogen receptor (Homo sapiens) (UniProt P03372); test: qHTS assay to identify small molecule antagonists of the estrogen receptor alpha (ER-alpha) signaling pathway using the BG1 cell line in the presence of 0.1 nM 17-beta-estradiol (AID 1259244); further: nearly all actives have a fitted effect of over 50% in size; further: potency means the concentration at half of the fitted maximal effect
Estrogen receptor (Homo sapiens), sequence (P03372 whole entry, looked up): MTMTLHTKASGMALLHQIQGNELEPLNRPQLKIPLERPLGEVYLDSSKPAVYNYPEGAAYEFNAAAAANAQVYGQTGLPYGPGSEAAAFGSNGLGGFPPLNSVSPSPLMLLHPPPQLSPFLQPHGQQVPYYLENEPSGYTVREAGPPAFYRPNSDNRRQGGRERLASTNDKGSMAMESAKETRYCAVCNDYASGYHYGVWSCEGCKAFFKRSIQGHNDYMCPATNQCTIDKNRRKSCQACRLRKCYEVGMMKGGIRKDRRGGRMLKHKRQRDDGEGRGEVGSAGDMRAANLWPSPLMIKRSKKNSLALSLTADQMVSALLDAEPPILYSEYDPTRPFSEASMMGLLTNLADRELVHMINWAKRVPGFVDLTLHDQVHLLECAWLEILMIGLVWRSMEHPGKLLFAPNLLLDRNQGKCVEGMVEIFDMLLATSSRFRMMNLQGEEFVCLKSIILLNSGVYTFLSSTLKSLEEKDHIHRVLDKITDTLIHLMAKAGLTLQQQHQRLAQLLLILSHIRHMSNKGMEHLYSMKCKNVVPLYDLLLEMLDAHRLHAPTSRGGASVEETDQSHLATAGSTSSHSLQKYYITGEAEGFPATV
Procedure, shortened: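 VM7Luc4E2 cells (endogenous full-length ER-alpha, 4×ERE-luciferase), kept 5 days in phenol red-free, charcoal-stripped FBS medium; 4,000 cells/well. Compounds added with 0.1 nM (final) 17beta-estradiol, 22 hr at 37C; luminescence read with ONE-Glo after 30 min.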

[8] = qHTS assay to identify small molecule HDAC inhibitors (AID 1259364); further: top concentration of the series differs between compounds; nearly all actives have a fitted effect of over 45% in size
Procedure, shortened: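 Wild-type HCT-116 cells, plated overnight at 37 C, exposed to compounds 2 hr at 37 C; luminogenic HDAC-Glo substrate then added 30 min at room temperature. Luminescence reports relative endogenous class I/II HDAC activity.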

[9] = qHTS assay to identify small molecule HDAC inhibitors - cell viability counter screen (AID 1259365); further: series mostly up to about 92 µM; nearly all actives have a fitted effect of over 50% in size
Procedure, shortened: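 Cytotoxicity was gauged in wild-type HCT-116 cells after a brief 2hr treatment with DMSO-dissolved compounds at 37C and 5% CO2, using CellTiter-Glo luminescence developed for 30min at room temperature.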

[10] = qHTS assay to identify small molecule agonists of the sonic hedgehog signaling (Shh) pathway - cell viability counter screen (AID 1259366); further: nearly all actives have a fitted effect of over 50% in size
Procedure, shortened: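 Stable Gli1-Luc NIH/3T3 clone, 2,000 cells/well. Compound exposure 24hr at 37C. Read-out: CellTiter-Fluor fluorescence.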

[11] = qHTS assay to identify small molecule agonists of the sonic hedgehog signaling (Shh) pathway (AID 1259368; calls by dose curve;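 further: NIH/3T3-derived 3T3Gli1-Luc cells carrying a stable Gli1-driven firefly luciferase reporter; series mostly up to about 92 µM; nearly all actives have a fitted effect of over 15% in size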)
Procedure, shortened: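 NIH/3T3-derived 3T3Gli1-Luc cells with stably integrated Gli1-driven firefly luciferase, 2,000 cells/well, compounds added after 4 hr. Incubated 24 hr at 37C, 5% CO2; luminescence read after 30 min with luciferase reagent at room temperature.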

[12] = qHTS assay to identify small molecule antagonists of the sonic hedgehog signaling (Shh) pathway (AID 1259369; calls by dose curve; further: nearly all actives have a fitted effect of over 45% in size; further: potency means the concentration at half of the fitted maximal effect)
Procedure, shortened: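 NIH/3T3-derived Gli1-Luc reporter cells plated 4 h, dosed with compound, then stimulated with conditioned medium for 24 h at 37 C. Firefly luciferase luminescence read after 30 min with detection reagent at room temperature.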

[13] = qHTS assay to identify small molecule agonists of the androgen receptor (AR) signaling pathway in the presence of an antagonist - cell viability counter screen (AID 1259379);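 further: MDA-kb2 human breast cancer cells carrying an MMTV luciferase reporter; series mostly up to about 92 µM; nearly all actives have a fitted effect of over 25% in size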
Procedure, shortened: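 MDA-kb2 cells (MMTV-luciferase, AR/GR), 3,000/well, 5 h attachment, then 3.0 µM nilutamide (final) and compounds at 15 concentrations. Viability by CellTiter-Fluor fluorescence after 16 h at 37 °C, 0% CO2, in the reporter wells.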

[14] = qHTS RealTime-Glo MT Cell Viability Assay in HEK293 cells - 24 hour (AID 1224886); further: nearly all actives have a fitted effect of over 50% in size; further: potency means the concentration at half of the fitted maximal effect
Procedure, shortened: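 Tox21 10K qHTS, HEK293, 600 cells/well, RealTime-Glo reagent co-dispensed with cells; 5 h preincubation, compound by pintool, 37 C, luminescence at 0–40 h.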

[15] = qHTS RealTime-Glo MT Cell Viability Assay in HEK293 cells - 8 hour (AID 1224887)
Procedure, shortened: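 600 cells/well were plated with the nonlytic NanoLuc/prosubstrate reagent, pre-incubated 5 h, then given 23 nL of compound in DMSO. Incubation at 37 C for 40 h, with luminescence from viable-cell-reduced substrate read repeatedly from 0 h.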

[16] = molecular target: Estrogen receptor beta (Homo sapiens) (UniProt Q92731); test: qHTS assay to identify small molecule agonists of the estrogen receptor beta (ER-beta) signaling pathway (AID 1259377; active means well fitted activation curve with a large enough effect in the signal ratio in the repeat runs, not every such curve was filed as active; the % refers to the signal ratio)
Estrogen receptor beta (Homo sapiens), sequence (Q92731 whole entry, looked up): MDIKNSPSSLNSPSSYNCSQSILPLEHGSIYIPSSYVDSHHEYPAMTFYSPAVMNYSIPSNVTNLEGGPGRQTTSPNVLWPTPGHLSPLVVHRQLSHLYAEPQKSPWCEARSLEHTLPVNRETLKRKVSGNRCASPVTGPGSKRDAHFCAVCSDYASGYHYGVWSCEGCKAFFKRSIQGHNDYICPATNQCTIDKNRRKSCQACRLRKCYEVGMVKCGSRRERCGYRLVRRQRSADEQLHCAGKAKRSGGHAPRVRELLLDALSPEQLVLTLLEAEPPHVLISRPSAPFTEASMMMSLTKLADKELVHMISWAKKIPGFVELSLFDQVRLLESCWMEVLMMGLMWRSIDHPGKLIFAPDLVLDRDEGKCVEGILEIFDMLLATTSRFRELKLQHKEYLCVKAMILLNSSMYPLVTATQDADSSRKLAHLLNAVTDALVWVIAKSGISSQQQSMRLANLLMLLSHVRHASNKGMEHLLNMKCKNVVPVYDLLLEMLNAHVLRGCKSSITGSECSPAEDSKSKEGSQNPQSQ
Procedure, shortened: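 Measured by fluorescence intensity from a B/G FRET beta-lactamase substrate (2 h, room temperature) in ER-beta-UAS-bla HEK293T cells treated with DMSO-dissolved compounds for 16 hr at 37C and 5% CO2.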

[17] = molecular target: Estrogen receptor beta (Homo sapiens) (UniProt Q92731); test: qHTS assay to identify small molecule antagonists of the estrogen receptor beta (ER-beta) signaling pathway (AID 1259378; active means well fitted inhibition curve with a large enough effect in the signal ratio in the repeat runs, not every such curve was filed as active; the % refers to the signal ratio)
Procedure, shortened: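 ER-beta-UAS-bla HEK293T (GripTite) cells in 2% charcoal-stripped FBS medium were preincubated 6 hr at 37C, dosed with compound, then stimulated with 1 nM E2 (final) for 16 hr; beta-lactamase reporter read by B/G FRET fluorescence after 2 hr substrate loading.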

[18] = qHTS assay to identify small molecule phospholipidosis (PLD) inducers (AID 1259344; active means well fitted curve in the direction sought with a large enough effect; an effect the other way counts as inactive or inconclusive)
Procedure, shortened: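 HepG2 cells on collagen I, attached 4 h at 37 C, were co-treated with compound and LipidTOX Red dye for 24 h at 37 C, then fixed with paraformaldehyde plus Hoechst 33342 and imaged by high-content microscopy for phospholipid accumulation.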

[19] = qHTS assay to identify small molecule antagonists of the sonic hedgehog signaling (Shh) pathway - cell viability counter screen (AID 1259367); further: nearly all actives have a fitted effect of over 55% in size
Procedure, shortened: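 NIH/3T3-derived Gli1-Luc reporter cells (2,000 per well) rested 4 hr at 37 C, then received DMSO compounds plus conditioned medium. After 23 hr of treatment, CellTiter-Fluor was added for 1 hr at 37C and fluorescence read.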

Measured: Potency

O=C(OCCOCCOC(=O)c1ccccc1)c1ccccc1
not listed: [14] | [15] | [16] | [17] | [18] | [19]
inactive: all other assays above

CSCCC=O
not listed: [3] | [7] | [11] | [18] | [19]
inactive: all other assays above

COc1ccc(Cl)cc1C(=O)NCCc1ccc(S(=O)(=O)NC(=O)NC2CCCCC2)cc1
not listed: [3] | [7]
inactive: all other assays above

CC1CCC2CC1C2(C)C (stereo not drawn)
not listed: [3] | [7] | [18] | [19]
inactive: all other assays above

C=C(C)C(=O)Nc1ccc(Cl)c(Cl)c1
active: [14] 19.7 µM and 21.8 µM | [7] 69.3 µM | [12] 17.4 µM and 43.1 µM
not listed: [3] | [11] | [15] | [18] | [19]
inactive: all other assays above

CC(=O)CC(=O)Nc1ccccc1C
not listed: [3] | [18]
inactive: all other assays above

COc1ccc(Nc2ccccc2)c(C)c1
not listed: [3] | [16] | [17] | [18]
inactive: all other assays above

Cc1occc(=O)c1O
not listed: [3] | [7] | [16] | [17] | [18]
inactive: all other assays above

CCCCCCOCCO
not listed: [3] | [18]
inactive: all other assays above

CC(C)c1ccc(S(=O)(=O)O)cc1
not listed: [3] | [11] | [18]
inactive: all other assays above

CN(C)CCCN
not listed: [3] | [16] | [17] | [18]
inactive: all other assays above

O=S1(=O)CC=CC1
6.62 µM (active) and inactive: [12]
not listed: [3] | [18] | [19]
inactive: all other assays above
